Screening results (PubChem BioAssay)
ClpP mod – qHTS Assay for Activators of ClpP; AID 651965, 2013; ATP-dependent Clp protease proteolytic subunit (Bacillus subtilis (strain 168)), P80244; purified B. subtilis ClpP, FRET peptide cleavage, 20 min; 340,000 tested, 1.9% active; Potency, µM (series often up to 57.5 µM), without a hit: at the highest dose activity change, negative = active; active = well fitted falling curve with a large enough effect; inconclusive = small, poorly fitted or top-dose-only effect; inactive = no such curve, though single readings can be large or run the other way; also: the source files actives as falling curves though it sought activators and does not explain the sign; nearly all actives have a fitted effect of over 65% in size
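ClpP 10 microg/mL final, pH 8 Tris/KCl buffer with BSA, glycerol, Tween-20; compound pinned in; FRET-FV substrate; RT 20 min; Ex320/Em430; ΔFRET vs ADEP 5.8 microM, DMSO, no enzyme.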
GLP1R cytotox – cytotoxic in the GLP-1 receptor inverse agonist counter-screen; Potency, µM (titrated, usually from 38.3 µM), for the others: at the top dose activity change, negative = inhibition, hits mostly inhibitors; HEK293 cAMP-luciferase reporter cells, luminescence, 24 h; 410,000 tested, 0.13% active;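 also: loss of luciferase light is scored as toxicity; % is scaled to controls: 0 for no effect and ±100 for the full control effect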
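Seeding density was 200 cells/uL; after overnight-length (12 h) culture, 23 nL compounds went on for 24 h at 37 °C. Readout used a luciferase detection reagent, luminescence taken after 12 min at room temperature.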
GLP1R inv ag – GLP-1 receptor (human) inverse agonism; AID 624417; HEK293 GLP-1R CRE-luciferase, luminescence, 24 h; GLP-1R form is constitutively active; Potency, µM (series often up to 38.3 µM), inactives show at the highest dose activity change, negative = inhibition, most hits filed as inhibitors; P43220; 410,000 tested, 1.6% active; also: % is scaled to controls: 0 for no effect and ±100 for the full control effect; nearly all actives have a fitted effect of over 55% in size
Target sequence (P43220 whole entry, looked up): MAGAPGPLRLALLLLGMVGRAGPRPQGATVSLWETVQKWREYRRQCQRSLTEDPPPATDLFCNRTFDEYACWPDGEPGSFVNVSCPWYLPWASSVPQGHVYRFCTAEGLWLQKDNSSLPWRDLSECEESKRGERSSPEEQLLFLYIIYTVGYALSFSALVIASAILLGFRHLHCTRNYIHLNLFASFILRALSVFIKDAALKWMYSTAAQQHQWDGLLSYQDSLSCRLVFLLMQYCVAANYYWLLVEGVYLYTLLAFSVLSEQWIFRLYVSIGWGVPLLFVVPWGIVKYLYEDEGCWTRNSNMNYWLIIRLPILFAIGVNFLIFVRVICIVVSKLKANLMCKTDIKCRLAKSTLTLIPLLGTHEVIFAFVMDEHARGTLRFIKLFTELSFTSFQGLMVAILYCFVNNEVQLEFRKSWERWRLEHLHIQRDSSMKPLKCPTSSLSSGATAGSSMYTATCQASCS
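qHTS in 1536-well format: reporter HEK293 cells expressing constitutive GLP-1R activity in DMEM + 10% Nu serum, 24 hr with compounds at 37 deg C, luminescence read after 12 min with detection reagent.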
GLP1R ag – activates the human GLP-1 receptor; P43220; HEK293 GLP-1R CRE-luciferase, luminescence, 4-6 h; cells express a hypersensitive GLP-1R form; Potency, µM (highest dose often 45.6 µM), inactives show top-dose activation, actives largely listed as activators; 380,000 tested, 0.007% active; also: % of control where 0% means no effect
Starred values were filed as active, the others as inactive; ? = inconclusive; nt = no result given. In the library only some 3.2% were active in any assay of this set; here they are far more common. Unless noted, calls follow the shape of the dose curve; as a rule, active = well fitted curve in the direction sought with a large enough effect; inconclusive = small, poorly fitted or top-dose-only effect, or another doubt; inactive = no such curve, though single readings can be large; an effect the other way counts as inactive or inconclusive. Potency is read from the fitted curve at half-maximal effect.

SMILES | ClpP mod | GLP1R cytotox | GLP1R inv ag | GLP1R ag
COc1ccc(-c2cc(C#N)nc(Cl)n2)cc1 | 0.0% | ? | 109.9% | -6.2%
CCN1CCc2c(sc(N)c2C#N)C1 | 28.2µM* | 2.8% | 1.1% | 0.7%
COc1ccc(C2NC(c3ccc(OC)cc3)C(c3ccccc3)C(=O)C2c2ccccc2)cc1 (stereo not drawn) | -0.4% | 23.1% | 5.62µM* | 0.3%
CCOc1nc(N=C(N)N)nc2c(C)cccc12 | 15.8µM* | -17.8% | 7.6% | -37.8%
Cc1[nH]n2c(=O)c3c(nc2c1-c1ccc(Cl)cc1)CCC3 | 25.1µM* | 2.9% | 0.8% | -19.3%
COc1ccccc1N1CCN(c2nc3ccccc3nc2C(C#N)C(=O)OC(C)C)CC1 (stereo not drawn) | 1.2% | -22.8% | 11.2µM* | -5.3%
CCN(CC)c1ccc2cc(-c3nc(-c4ccccc4)no3)c(=O)oc2c1 | -19.8% | 57.5% | 31.4% | nt
CCCNC(=O)C1CCN(c2nc(C)cc(C)n2)CC1 | 15.8µM* | 1.5% | 0.3% | -1.3%
O=C(CC1SC(=O)N(c2ccccc2)C1=O)Nc1ccccc1 (stereo not drawn) | 3.9% | -1.4% | 52.3% | -14.4%
COc1ccc(/C=c2\s/c(=C\C(=O)C(C)(C)C)[nH]c2=O)cc1O | 1.2% | ? | 44.6% | 2.7%
Cc1cc(=O)oc2cc(OCc3ccc(S(=O)(=O)N4CCOCC4)cc3)ccc12 | 3.16µM* | 9.0% | 0.0% | 9.8%
CCOC(=O)c1nnc2c(-c3ccc(OC)cc3)c(C)nn2c1N | 0.0% | 0.6% | 3.4% | 2.9%
CCOC(=O)c1c(-c2ccccc2)oc2ccc(O)c(CN3CCN(C)CC3)c12 | 0.1% | ? | 3.16µM* | 14.6%
Cc1ccc(Nc2nc(-c3cccnc3)nc3ccccc23)cc1 | nt | -22.7% | ? | 25.0%
CCOC(=O)c1cc(-c2ccc(OC)cc2F)nc2c1c(C)nn2CCC#N | 25.1µM* | -10.8% | 1.9% | 31.2%
C[N+]1(CC(=O)c2ccc(Oc3ccc(C(=O)C[N+]4(C)CCOCC4)cc3)cc2)CCOCC1 | -0.2% | nt | nt | nt
CC(C)CC(N)c1cn([C@@H](CCC(=O)O)C(=O)N2CCNCC2)nn1 (stereo partly drawn) | 0.2% | 8.1% | 11.5% | 8.1%
O=C(CCNC(=O)c1ccccc1Cl)Nc1nc(-c2ccc(F)cc2)cs1 | -0.6% | -5.3% | -15.4% | -7.1%
COc1ccccc1N(Cc1cc2cccc(C)c2[nH]c1=O)C(=O)c1cccc(Cl)c1 | 25.1µM* | 3.3% | -11.3% | nt
O=S(=O)(Nc1ccccc1N1CCCCC1)c1ccc(Cl)s1 | 0.3% | -0.4% | 10µM* | -5.6%
CSc1nn(Cc2cccc(Cl)c2)c(N(C(C)=O)C(C)=O)c1S(=O)(=O)c1ccccc1 | -0.9% | -13.2% | 12.6µM* | -4.1%
Cc1cccc(N2CCN(c3nc4ccc(C)cc4n4cnnc34)CC2C)c1 (stereo not drawn) | 31.6µM* | 2.6% | -23.0% | nt
N#CC1=C(N)N(c2ccccc2)C(c2ccco2)C1(C#N)C#N (stereo not drawn) | 14.1µM* | 11.8% | 70.0% | 28.4%
CC(=O)O[C@H]1CC[C@@]2(C)C(=CCC3C2CC[C@]2(C)C(c4cccnc4)=CCC32)C1 (stereo partly drawn) | nt | nt | nt | -3.7%
COc1ccc(-c2cn3c(C)c(C(=O)NCCN4CCOCC4)sc3n2)cc1 | 22.4µM* | -4.8% | -1.1% | 1.5%
SMILES | ClpP mod | GLP1R cytotox | GLP1R inv ag | GLP1R ag
CCOC(=O)c1sc(C)c2c1NC(c1ccc(Cl)cc1)NC2=O (stereo not drawn) | -20.4% | ? | -14.5% | -22.9%
CCCc1cnc(NCCNCC(O)COc2ccc(Cl)c(Cl)c2)nc1 (stereo not drawn) | nt | ? | 5.01µM* | 2.9%
CCNc1nc(NC(C)C)nc(SCCOc2ccc(C)cc2)n1 | -2.0% | -1.4% | 7.94µM* | 33.4%
COC(=O)c1ccc(OCC2c3cc(OC)c(OC)cc3CCN2C(=O)c2ccccc2C)cc1 (stereo not drawn) | 0.1% | -9.4% | ? | 6.9%
COc1ccc(CNC(=O)c2cc3cccc4c3n2CC(C)S4)c(OC)c1 (stereo not drawn) | 14.1µM* | -11.2% | 7.94µM* | nt
Cc1cc(N(C)C)c(C)cc1/C=C/c1ccnc2ccccc12 | 1.5% | nt | nt | nt
Cc1ccccc1CN1CCc2nc(N3CCN(c4ncccn4)CC3)ncc2C1 | -15.0% | -7.3% | ? | nt
O=C(NCCc1nc2ccccc2n1CCOc1ccccc1)C1CCCCC1 | -3.3% | nt | nt | nt
N#Cc1nc(-c2cccc(Cl)c2)oc1NCc1cccnc1 | 2.24µM* | -14.5% | 0.6% | 25.6%
Cc1cc(C)n(-c2nc(NCCCO)c3c4c(sc3n2)CCCC4)n1 | 17.8µM* | ? | ? | 14.7%
